# Structures can show the parent of a compound that is named as a salt.
# Assays:
# HCC1937 = assay: relative cell viability, compound + RSL3, vs DMSO (fraction of DMSO control); higher = less growth inhibition; settings: 72 h
# MDA-MB-231 = assay: as above; settings: 72 h
# 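Further: breast cancer cell viability read out with the CCK-8 kit after co-treatment of each compound with the ferroptosis inducer RSL3.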
compound,measurement,setting,value
Cc1c(C(=O)NN2CCOCC2)nn(-c2ccc(Cl)cc2Cl)c1-c1ccc(I)cc1 + COC(=O)c1ccc([C@H]2c3[nH]c4ccccc4c3C[C@H](C(=O)OC)N2C(=O)CCl)cc1 [RSL3],relative cell viability,HCC1937,0.0566
same,relative cell viability,MDA-MB-231,0.297
CC(=O)c1c(C)cc2cccc(O)c2c1O [Nepodin] + COC(=O)c1ccc([C@H]2c3[nH]c4ccccc4c3C[C@H](C(=O)OC)N2C(=O)CCl)cc1 [RSL3],relative cell viability,HCC1937,0.404
same,relative cell viability,MDA-MB-231,0.56
COCCNC(=O)Nc1ccc2nc(-c3cccs3)c(-c3cccs3)nc2c1 [Ac-CoA Synthase Inhibitor1] + COC(=O)c1ccc([C@H]2c3[nH]c4ccccc4c3C[C@H](C(=O)OC)N2C(=O)CCl)cc1 [RSL3],relative cell viability,HCC1937,0.594
same,relative cell viability,MDA-MB-231,0.566
CC1(C)CC[C@]2(C(=O)O[C@@H]3O[C@H](CO)[C@@H](O)[C@H](O)[C@H]3O)CC[C@]3(C)C(=CC[C@@H]4[C@@]5(C)CC[C@H](O[C@@H]6O[C@H](C(=O)O)[C@@H](O)[C@H](O)[C@H]6O)C(C)(C)[C@@H]5CC[C@]43C)[C@@H]2C1 [Chikusetsusaponin IVa] + COC(=O)c1ccc([C@H]2c3[nH]c4ccccc4c3C[C@H](C(=O)OC)N2C(=O)CCl)cc1 [RSL3],relative cell viability,HCC1937,0.597
same,relative cell viability,MDA-MB-231,0.572
CC(C)(CCCCCC(O)CCCCCC(C)(C)C(=O)O)C(=O)O + COC(=O)c1ccc([C@H]2c3[nH]c4ccccc4c3C[C@H](C(=O)OC)N2C(=O)CCl)cc1 [RSL3],relative cell viability,HCC1937,0.288
same,relative cell viability,MDA-MB-231,0.337
Cc1cnc(C(=O)NCCc2ccc(S(=O)(=O)NC(=O)NC3CCCCC3)cc2)cn1 [Glipizide] + COC(=O)c1ccc([C@H]2c3[nH]c4ccccc4c3C[C@H](C(=O)OC)N2C(=O)CCl)cc1 [RSL3],relative cell viability,HCC1937,0.597
same,relative cell viability,MDA-MB-231,0.484
C=CC[S+]([O-])C[C@H](N)C(=O)O (stereo not given in full) [Alliin] + COC(=O)c1ccc([C@H]2c3[nH]c4ccccc4c3C[C@H](C(=O)OC)N2C(=O)CCl)cc1 [RSL3],relative cell viability,HCC1937,0.554
same,relative cell viability,MDA-MB-231,0.704
C=C1C[C@]2(O)O[C@@]3(CC2=C(C)C)[C@@H](C)CC[C@@H]13 [Isocurcumenol] + COC(=O)c1ccc([C@H]2c3[nH]c4ccccc4c3C[C@H](C(=O)OC)N2C(=O)CCl)cc1 [RSL3],relative cell viability,HCC1937,0.612
same,relative cell viability,MDA-MB-231,0.568
COc1ccc(C(=O)/C=C/c2ccccc2)cc1 [4'-Methoxychalcone] + COC(=O)c1ccc([C@H]2c3[nH]c4ccccc4c3C[C@H](C(=O)OC)N2C(=O)CCl)cc1 [RSL3],relative cell viability,HCC1937,0.282
same,relative cell viability,MDA-MB-231,0.582
NC(=O)c1cccc(-c2cccc(OC(=O)NC3CCCCC3)c2)c1 + COC(=O)c1ccc([C@H]2c3[nH]c4ccccc4c3C[C@H](C(=O)OC)N2C(=O)CCl)cc1 [RSL3],relative cell viability,HCC1937,0.407
same,relative cell viability,MDA-MB-231,0.707
C[C@@H]1OCC2(CCN(c3cnc(Sc4ccnc(N)c4Cl)c(N)n3)CC2)[C@@H]1N + COC(=O)c1ccc([C@H]2c3[nH]c4ccccc4c3C[C@H](C(=O)OC)N2C(=O)CCl)cc1 [RSL3],relative cell viability,HCC1937,0.378
same,relative cell viability,MDA-MB-231,0.71
C[C@H](CCOc1cccc(CC(=O)O)c1)N(Cc1cccc(C(F)(F)F)c1Cl)CC(c1ccccc1)c1ccccc1 + COC(=O)c1ccc([C@H]2c3[nH]c4ccccc4c3C[C@H](C(=O)OC)N2C(=O)CCl)cc1 [RSL3],relative cell viability,HCC1937,0.318
same,relative cell viability,MDA-MB-231,0.532
CCc1c(-c2ccccc2)c(-c2ccccc2)nn1-c1ccccc1-c1cccc(OCC(=O)O)c1 + COC(=O)c1ccc([C@H]2c3[nH]c4ccccc4c3C[C@H](C(=O)OC)N2C(=O)CCl)cc1 [RSL3],relative cell viability,HCC1937,0.503
same,relative cell viability,MDA-MB-231,0.741
"CCCCCCCCCCC#CC#CCCCCCCCCC(=O)O [10,12-Tricosadiynoic acid] + COC(=O)c1ccc([C@H]2c3[nH]c4ccccc4c3C[C@H](C(=O)OC)N2C(=O)CCl)cc1 [RSL3]",relative cell viability,HCC1937,0.4
same,relative cell viability,MDA-MB-231,0.634
O=P(O)(O)OC(CO)CO [β-Glycerol phosphate disodium salt pentahydrate] + COC(=O)c1ccc([C@H]2c3[nH]c4ccccc4c3C[C@H](C(=O)OC)N2C(=O)CCl)cc1 [RSL3],relative cell viability,HCC1937,0.343
same,relative cell viability,MDA-MB-231,0.56
N=C(N)NCCC(=O)O [3-Guanidinopropionic Acid] + COC(=O)c1ccc([C@H]2c3[nH]c4ccccc4c3C[C@H](C(=O)OC)N2C(=O)CCl)cc1 [RSL3],relative cell viability,HCC1937,0.509
same,relative cell viability,MDA-MB-231,0.659
O=C(O)C(=O)Nc1sc2c(c1C(=O)O)CCNC2 + COC(=O)c1ccc([C@H]2c3[nH]c4ccccc4c3C[C@H](C(=O)OC)N2C(=O)CCl)cc1 [RSL3],relative cell viability,HCC1937,0.541
same,relative cell viability,MDA-MB-231,0.648
C[C@H](CCCC(C)(C)O)[C@H]1CC[C@H]2[C@@H]3CC=C4C[C@@H](O)CC[C@]4(C)[C@H]3CC[C@]12C [25-Hydroxycholesterol] + COC(=O)c1ccc([C@H]2c3[nH]c4ccccc4c3C[C@H](C(=O)OC)N2C(=O)CCl)cc1 [RSL3],relative cell viability,HCC1937,0.572
same,relative cell viability,MDA-MB-231,0.649
CCOC(=O)c1c(NC(=O)CN2CCN(C(=O)c3ccco3)CC2)sc2c1CCC2 + COC(=O)c1ccc([C@H]2c3[nH]c4ccccc4c3C[C@H](C(=O)OC)N2C(=O)CCl)cc1 [RSL3],relative cell viability,HCC1937,0.384
same,relative cell viability,MDA-MB-231,0.476
COc1ccc(Nc2ccn(-c3ccccc3)n2)cc1 + COC(=O)c1ccc([C@H]2c3[nH]c4ccccc4c3C[C@H](C(=O)OC)N2C(=O)CCl)cc1 [RSL3],relative cell viability,HCC1937,0.425
same,relative cell viability,MDA-MB-231,0.839
CC(C)OC(=O)C(C(=O)OC(C)C)=C1SC=CS1 [Malotilate] + COC(=O)c1ccc([C@H]2c3[nH]c4ccccc4c3C[C@H](C(=O)OC)N2C(=O)CCl)cc1 [RSL3],relative cell viability,HCC1937,0.337
same,relative cell viability,MDA-MB-231,0.547
CCN(CC)CCCC(C)Nc1c2ccc(Cl)cc2nc2ccc(OC)cc12 (stereo not given) [Quinacrine dihydrochloride] + COC(=O)c1ccc([C@H]2c3[nH]c4ccccc4c3C[C@H](C(=O)OC)N2C(=O)CCl)cc1 [RSL3],relative cell viability,HCC1937,0.301
same,relative cell viability,MDA-MB-231,0.283
O=C(Nc1ccccc1)c1cc([N+](=O)[O-])ccc1Cl + COC(=O)c1ccc([C@H]2c3[nH]c4ccccc4c3C[C@H](C(=O)OC)N2C(=O)CCl)cc1 [RSL3],relative cell viability,HCC1937,0.805
same,relative cell viability,MDA-MB-231,0.705
COc1ccc(-c2cc(=O)c3c(O)c(OC)c(O)cc3o2)cc1OC [Eupatilin] + COC(=O)c1ccc([C@H]2c3[nH]c4ccccc4c3C[C@H](C(=O)OC)N2C(=O)CCl)cc1 [RSL3],relative cell viability,HCC1937,0.354
same,relative cell viability,MDA-MB-231,0.496
CCc1ccc(CCOc2ccc(CC3SC(=O)NC3=O)cc2)nc1 (stereo not given) [Pioglitazone] + COC(=O)c1ccc([C@H]2c3[nH]c4ccccc4c3C[C@H](C(=O)OC)N2C(=O)CCl)cc1 [RSL3],relative cell viability,HCC1937,0.919
same,relative cell viability,MDA-MB-231,0.629
Cc1nc2ccc(NCc3cccc(C(F)(F)F)c3)cc2n(CCNC(=O)CO)c1=O + COC(=O)c1ccc([C@H]2c3[nH]c4ccccc4c3C[C@H](C(=O)OC)N2C(=O)CCl)cc1 [RSL3],relative cell viability,HCC1937,0.354
same,relative cell viability,MDA-MB-231,0.567
CCCCCCCCCCC[C@@H](C[C@@H]1OC(=O)[C@H]1CCCCCC)OC(=O)[C@H](CC(C)C)NC=O [Orlistat] + COC(=O)c1ccc([C@H]2c3[nH]c4ccccc4c3C[C@H](C(=O)OC)N2C(=O)CCl)cc1 [RSL3],relative cell viability,HCC1937,0.572
same,relative cell viability,MDA-MB-231,0.167
CC1(N)CCN(c2cnc(-c3cccc(Cl)c3Cl)c(N)n2)CC1 [SHP099 hydrochloride] + COC(=O)c1ccc([C@H]2c3[nH]c4ccccc4c3C[C@H](C(=O)OC)N2C(=O)CCl)cc1 [RSL3],relative cell viability,HCC1937,0.397
same,relative cell viability,MDA-MB-231,0.628
COc1ccc2c(=O)c(-c3ccccc3)coc2c1 [7-Methoxyisoflavone] + COC(=O)c1ccc([C@H]2c3[nH]c4ccccc4c3C[C@H](C(=O)OC)N2C(=O)CCl)cc1 [RSL3],relative cell viability,HCC1937,0.396
same,relative cell viability,MDA-MB-231,0.419
NC(N)=N/N=C/c1cccc(Cl)c1Cl [Raphin1 acetate] + COC(=O)c1ccc([C@H]2c3[nH]c4ccccc4c3C[C@H](C(=O)OC)N2C(=O)CCl)cc1 [RSL3],relative cell viability,HCC1937,0.38
same,relative cell viability,MDA-MB-231,0.603
CCN(CC)CCN(Cc1ccc(-c2ccc(C(F)(F)F)cc2)cc1)C(=O)Cn1c(SCc2ccc(F)cc2)nc(=O)c2c1CCC2 [Darapladib] + COC(=O)c1ccc([C@H]2c3[nH]c4ccccc4c3C[C@H](C(=O)OC)N2C(=O)CCl)cc1 [RSL3],relative cell viability,HCC1937,0.0907
same,relative cell viability,MDA-MB-231,0.232
CCCc1cc(-c2nc(-c3ccc(C)cc3)cs2)ccn1 [Fatostatin] + COC(=O)c1ccc([C@H]2c3[nH]c4ccccc4c3C[C@H](C(=O)OC)N2C(=O)CCl)cc1 [RSL3],relative cell viability,HCC1937,0.269
same,relative cell viability,MDA-MB-231,0.715
Nc1ncnc2c1ncn2[C@@H]1O[C@H](COP(=O)(O)O)[C@@H](O)[C@H]1O [Adenosine 5'-monophosphate] + COC(=O)c1ccc([C@H]2c3[nH]c4ccccc4c3C[C@H](C(=O)OC)N2C(=O)CCl)cc1 [RSL3],relative cell viability,HCC1937,0.597
same,relative cell viability,MDA-MB-231,0.485
CC(C)=CCC[C@](C)(O[C@@H]1O[C@H](CO)[C@@H](O)[C@H](O)[C@H]1O)[C@H]1CC[C@]2(C)[C@@H]1[C@H](O)C[C@@H]1[C@@]3(C)CC[C@H](O[C@@H]4O[C@H](CO)[C@@H](O)[C@H](O)[C@H]4O[C@@H]4O[C@H](CO)[C@@H](O)[C@H](O)[C@H]4O)C(C)(C)[C@@H]3CC[C@]12C [Ginsenoside Rd] + COC(=O)c1ccc([C@H]2c3[nH]c4ccccc4c3C[C@H](C(=O)OC)N2C(=O)CCl)cc1 [RSL3],relative cell viability,HCC1937,0.616
same,relative cell viability,MDA-MB-231,0.478
COc1ccc([C@@H]2OC[C@H]3[C@@H]2CO[C@@H]3c2ccc(O[C@@H]3O[C@H](CO)[C@@H](O)[C@H](O)[C@H]3O)c(OC)c2)cc1OC [Forsythin] + COC(=O)c1ccc([C@H]2c3[nH]c4ccccc4c3C[C@H](C(=O)OC)N2C(=O)CCl)cc1 [RSL3],relative cell viability,HCC1937,0.731
same,relative cell viability,MDA-MB-231,0.664

# Source: the supplement of paper PMC9492666
